Source: ChEMBL document CHEMBL3988442, “University of Dundee, Small-Polar-MMV Screening Library” (2021)
Among all 48,000 compounds or so, about 13,000 (27%) showed an effect of 50% or more. Some of the results follow.

tested on: Wolbachia pipientis; experiment: Anti-Wolbachia Cell-Based Screen; format: functional; set-up: scale not given: in the data most compounds retested in dose-response had high values; conditions: 5 µM

| SMILES | Percent Effect |
| --- | --- |
| Cc1noc([C@H]2C[C@@H]3CCN(CC4CCOCC4)C[C@H]3O2)n1.O=C(O)C(F)(F)F | 8.046% |
| O=S(=O)(C1CC1)N1CCC2(CCCN(c3ncc(F)cn3)C2)C1 (stereo unspecified) | -1.558% |
| CC(C)Nc1nc2c(cc1C(=O)NCC1CC1)CCN(CC1CC1)CC2.O=C(O)C(F)(F)F.O=C(O)C(F)(F)F | -7.491% |
| COc1cccc2c1OCC(Cc1cc(C(=O)N3CCCC3)ccn1)C2 (stereo unspecified) | 103.2% |
| Cc1nnc(CN2CCCC2c2ccc3c(c2)OCCO3)n1C (stereo unspecified) | 15.49% |
| Cc1ncc(S(C)(=O)=O)c(N2CCCN(Cc3ccccn3)CC2)n1 | 10.32% |
| CCCN(C(=O)c1cnccn1)c1nc2c(s1)CCc1c-2cnn1C | 84.76% |
| CCOCC1CN(C(=O)Cc2cccs2)Cc2ccnn2C1 (stereo unspecified) | -16.86% |
| Cc1cc(C(=O)NC(C)c2nnn[nH]2)c2cccc(C)c2n1 (stereo unspecified) | 0.7589% |
| Cc1cc(C(=O)N2CCc3ncnc(-c4cnn(C)c4)c3CC2)no1 | 110.1% |
| CS(=O)(=O)N1CCCCCC1C1CCN(c2ncccc2C#N)CC1 (stereo unspecified) | -0.7273% |
| CN1CCCN(C(=O)c2nc3c(n2C)CCN(c2ncccn2)C3)CC1 | 6.305% |
| COCCNC(=O)N1CCN(C(C)C(=O)NC2CCCC2)CC1 (stereo unspecified) | -10.58% |
| Cc1n[nH]c(C)c1CNC(=O)NC1CCCN(c2ccccc2F)C1 (stereo unspecified) | -5.16% |
| CCCc1ccc(C(=O)N2CCc3c(nc(N(C)C)[nH]c3=O)C2)cc1 | 0.7341% |
| Cc1nn(CC(=O)N2CCCN(c3cccnn3)CC2)c(C)c1Cl | 1.564% |
| O=C(NCc1ccccn1)c1cncc(C2CCCN2)n1 (stereo unspecified) | 138.1% |
| O=C(O)C(F)(F)F.O=C(O)C(F)(F)F.c1cn2c(n1)CN(C1CCOCC1)CC(CN1CCCC1)C2 (stereo unspecified) | -10.3% |
| CS(=O)(=O)NCc1cn2c(n1)CN(Cc1ccoc1)CC2.O=C(O)C(F)(F)F | 2.843% |
| Cc1cccc(CN2CCS(=O)(=O)[C@@H]3CCN(C(=O)C4CC4)CC[C@@H]32)n1.O=C(O)C(F)(F)F | 4.108% |
| Cc1nc(C)c(C(=O)N2CCCN(Cc3cnn(C)c3)CC2)s1 | 16.21% |

| SMILES | Percent Effect |
| --- | --- |
| Cc1ccnn1C(C)C(=O)Nc1cc(-c2ccncc2)[nH]n1 (stereo unspecified) | 16.43% |
| CS(=O)(=O)NCCC1CN(Cc2ccccc2F)CCO1 (stereo unspecified) | -13.1% |
| NC(=O)Nc1cccc(C(=O)N(Cc2ccncc2)C2CC2)c1 | 8.655% |
| Cl.c1cnc2c(c1)cc([C@H]1CCCO1)n2CCN1CCOCC1 | -5.726% |
| CCN1CCN(S(=O)(=O)c2cnc(NC(C)=O)s2)CC1 | -4.735% |
| CC(=O)N1CCO[C@H]2[C@H](OCCCn3cccn3)CC[C@@H]21.O=C(O)C(F)(F)F | 121.4% |
| CC(NC(=O)NCCOc1ccc(Cl)cc1)c1nncn1C (stereo unspecified) | 7.354% |
| CC(C)Nc1ncnc2c1CCN(C(=O)Cc1ccccn1)CC2.O=C(O)C(F)(F)F | 17.78% |
| COc1cc(CNC2CCCN(c3cccnn3)C2)cc2c1OCO2 (stereo unspecified) | -1.044% |
| COc1ccc(C(CO)NC(=O)Nc2cccnc2)cc1 (stereo unspecified) | -17.84% |
| CC(NC(=O)NCCCO)c1ccc2c(c1)OCCO2 (stereo unspecified) | 6.207% |
| O=C(NCCn1ccnc1)c1csc2c1CCCC2 | 1.844% |
| CCc1nnc(CN2CCCC2Cn2cc(C)cn2)o1 (stereo unspecified) | 107.1% |
| Cc1ncsc1C(=O)N1CCC(O)(CN2CCc3ccccc3C2)C1 (stereo unspecified) | 69.3% |
| Cc1cc(C)c2nc(CN3CCCC(c4cc[nH]n4)C3)cc(O)c2c1 (stereo unspecified) | 54.67% |
| COc1ccccc1CN1C[C@@H]2CN(C(C)=O)CCO[C@@H]2C1.O=C(O)C(F)(F)F | 111.4% |
| CCOCCCNC(=O)CCCC(=O)n1nc(C)c2ccccc21 | 114.3% |
| CC(C)Oc1cccc(C(O)CNC(=O)Nc2cccs2)c1 (stereo unspecified) | -15.38% |
| Cc1nc(C(NC(=O)c2cc(C(C)C)[nH]n2)c2ccccc2)n[nH]1 (stereo unspecified) | -6.911% |
| CC(C)(C)c1cc(NC(=O)CN(Cc2ccco2)Cc2cccs2)on1 | 15.1% |
| Cc1cc(C)cc(N2CCN(C(=O)CCN3C[C@@H]4CC[C@H]3C4)CC2=O)c1 | 110.5% |

| SMILES | Percent Effect |
| --- | --- |
| COCCN1CCN(Cc2coc(-c3ccccc3Cl)n2)CC1 | -11.13% |
| COCCCN1CC2(CCCN(CCn3cc(Cl)cn3)C2)CCC1=O (stereo unspecified) | 116.7% |
| O=C(O)C(F)(F)F.O=C(O)C(F)(F)F.c1cnc(N2CC[C@@H]3O[C@@H](COCc4cccnc4)CC[C@@H]32)nc1 | -9.534% |
| CC1CCN(c2nc3c(cnn3-c3ccccc3)c(=O)[nH]2)CC1 | 0.2654% |
| Cn1ccc(C(=O)N2CCN(c3cc(C#N)ccn3)CC2)cc1=O | 6.84% |
| Cc1oc(-c2ccco2)nc1CC(=O)N1CCC(C(O)C(F)(F)F)CC1 (stereo unspecified) | 3.492% |
| Cc1cc(C2CCNCC2)nc(-c2ccsc2)n1.Cl | 168.5% |
| Cc1cc(C(=O)N2CCN(c3nc4ccccc4s3)CC2)no1 | 133.9% |
| CC(C)OCCC(=O)Nc1cccc(N2CCN(CC3CC3)CC2)c1 | -21.21% |
| CCc1cc(CN(C)Cc2nc(-c3sccc3C)oc2C)on1 | -5.101% |
| Cc1ccc(NC2CCN(C(=O)CCCc3ccccn3)CC2)nn1 | 17.2% |
| Cc1noc(NCc2cn(C)nc2-c2cccnc2)n1 | 76.51% |
| Cc1cc(NC(=O)CN2CCn3c(nnc3-c3ccccc3)C2)no1 | 6.417% |
| Cc1cc(C2CCCN(CCCS(N)(=O)=O)C2)n[nH]1 (stereo unspecified) | 116% |
| COCC(=O)N1CCN(C)c2ncccc2C1 | 4.839% |
| CCC(O)CN1CCN(C(=O)c2ccn(-c3cccc(F)c3)n2)CC1 (stereo unspecified) | -17.79% |
| O=C(Nc1ccc2c(c1)OC1(CCCCC1)O2)c1ccc(=O)[nH]n1 | 13.01% |
| CSc1cc2c(cc1NC(=O)NCc1ccco1)OCCO2 | -2.93% |
| Cn1ccnc1CC1CCCN(C(=O)Cc2ccccc2)C1 (stereo unspecified) | 107.6% |
